# Data published in PubChem BioAssay AID1259418 (Broad Institute, 2018).
# Among all 3,400 compounds or so, about 840 (25%) were called active. About 11% were inconclusive and are not listed. Not all results are given here. Potency and affinity values are given separately. Unmarked numbers belong to inactive results.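 The calls were made as follows: active = fitted half-maximal concentration of signal decrease at or below twice the sample's top tested concentration; inconclusive = flat curve between -70 and -30 percent, or poor fit; inactive = flat within 30 percent, signal rise, or potency above limit.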
# Test: T. gondii growth inhibition with IFN-gamma, dose response, cell-based, ME49Luc, HeLa, luciferase, 72 h (AID 1259418)
# Settings: T. gondii ME49Luc in IFN-y HeLa, stronger effect = lower value, -100% = high-dose IFN-γ control wells; at 19.5 µM unless noted
row,SMILES,max activity
1,COc1ccc(-c2nc(Cn3nnc(-c4nc(-c5cccc(Cl)c5)no4)c3C)c(C)o2)cc1,-6.44% [at 0.35 µM]
2,Cc1nc(CCNC(=O)C2CCN(S(=O)(=O)c3cc(F)ccc3F)CC2)cs1,21.6% [at 2.6 µM]
3,Cc1ccc(C(=O)Nc2c(C(=O)N3CCN(c4ccccn4)CC3)[nH]c3ccccc23)cc1,-27.2%
4,O=C(Cc1cccc(F)c1)Nc1ccc(-c2nc(-c3ccccc3)co2)cc1,16.9% [at 2.6 µM]
5,Cc1ccc(-c2nc(Cn3nnc(-c4nc(-c5ccc(F)cc5)no4)c3C)c(C)o2)cc1,22%
6,CCCC(=O)Nc1ccc(-c2nc(-c3cc(C)ccc3C)co2)cc1,-11.6% [at 1.35 µM]
7,COC[C@@H]1CCC[C@]12CN(S(=O)(=O)c1cccs1)CCO2,-9.83% [at 0.6 µM]
8,COCC12CCCOC1CCN(S(=O)(=O)c1cn(C)cn1)C2 (stereo not drawn),18.3%
9,CCSc1ccc(-c2sc(-c3ccc(F)cc3)nc2C)nn1,31.6%
10,Cc1ccc2[nH]c(C(=O)N3CCN(c4ccccn4)CC3)c(NC(=O)c3ccc(F)cc3)c2c1,-13.6%
11,Cc1cccc(C(=O)Nc2c(C(=O)NCc3cccnc3)[nH]c3ccc(C)cc23)c1,28.1% [at 5 µM]
12,Cc1ccc(C(=O)Nc2c(C(=O)NCc3cccnc3)[nH]c3ccc(C)cc23)cc1,54.9% [at 2.6 µM]
13,Cc1ccc2[nH]c(C(=O)NCc3cccnc3)c(NC(=O)c3ccc(Cl)cc3)c2c1,-12% [at 10 µM]
14,Cc1ccc(C(=O)Nc2c(C(=O)NCc3ccccn3)[nH]c3ccccc23)cc1,-2.99% [at 0.35 µM]
15,Cc1ccc2[nH]c(C(=O)NCc3ccccn3)c(NC(=O)c3ccc(Cl)cc3)c2c1,27.1% [at 0.35 µM]
16,O=C(Nc1c(C(=O)NCc2ccccn2)[nH]c2ccccc12)c1ccc(Cl)cc1,9.23% [at 1.35 µM]
17,Cc1cccc(C(=O)Nc2c(C(=O)NCc3ccccn3)[nH]c3ccc(C)cc23)c1,14.8% [at 10 µM]
18,Cc1ccc2c(c1C)-n1cccc1C1(CCN(C(=O)Cc3cccs3)CC1)N2,6.55% [at 0.16 µM]
19,COc1ccc(-c2nc(Nc3cccc(Cl)c3C)c3ccccc3n2)cc1,25.3%
20,Cc1ccc(-c2coc(-c3ccc(NC(=O)Nc4cccc(Br)c4)cc3)n2)cc1,22.7% [at 0.16 µM]
21,Cc1ccccc1-c1noc(-c2nnn(Cc3nc(-c4cccc(Cl)c4)oc3C)c2C)n1,-11.4% [at 0.16 µM]
22,Cc1noc(C)c1C1CCCN1Cc1cn(C(C)C)c2ccccc12 (stereo not drawn),17.5% [at 10 µM]
23,Cc1cc(C2CCCN2Cc2cn(C(C)C)c3ccccc23)on1 (stereo not drawn),5.01%
24,Clc1ccc(CSc2nc(NC3CCCCC3)c3ccccc3n2)cc1,26.1% [at 2.6 µM]

row,SMILES,max activity
1,CC(C)c1ccc(S(=O)(=O)N2CCC3(CC2)NCCN=C3NC2CCCCC2)cc1,20% [at 0.16 µM]
2,CC(C)c1ccc(S(=O)(=O)N2CCC3(CC2)NCCN=C3NC2CCCCCC2)cc1,17.1% [at 0.16 µM]
3,CC(C)c1ccc(S(=O)(=O)N2CCC3(CC2)NCCN=C3NC2CCCC2)cc1,-14.4% [at 10 µM]
4,Cc1ccc(-c2coc(-c3ccc(NC(=O)Nc4ccc(Cl)cc4)cc3)n2)cc1,13.9% [at 0.16 µM]
5,Cc1ccc(C)c(-c2coc(-c3ccc(NC(=O)Nc4ccc(C)c(F)c4)cc3)n2)c1,15%
6,CCc1ccccc1Nc1ncnc2c1cnn2-c1ccc(OC)cc1,48.9%
7,Clc1ccc(-c2nc(N3CCN(c4ccccn4)CC3)c3ccccc3n2)cc1,-23.4% [at 1.35 µM]
8,COc1ccc(-c2nc(NCc3cccc(OC)c3)c3ccccc3n2)cc1,17.2%
9,CCc1ccccc1NC(=O)N1CCN(Cc2nc(-c3ccc(C)cc3)oc2C)CC1,29.1% [at 10 µM]
10,COc1ccc(-c2nc3c(s2)CN(C(=O)Nc2ccc(Cl)cc2)CC3)cc1OC,10.2% [at 0.16 µM]
11,CCOC(=O)CSC1=Nc2ccccc2C2=NC(CC(=O)NC3CCCCC3)C(=O)N12 (stereo not drawn),-18.7% [at 10 µM]
12,O=C1CCc2cc(S(=O)(=O)NCc3ccccc3Cl)cc3c2N1CCC3,22.6% [at 2.6 µM]
13,O=C1CCc2cc(S(=O)(=O)NCc3cccs3)cc3c2N1CCC3,24.5%
14,CC1Cc2ccccc2N1S(=O)(=O)c1cc2c3c(c1)CCC(=O)N3CCC2 (stereo not drawn),-11.1% [at 0.35 µM]
15,O=C1CCc2cc(S(=O)(=O)N3CCCc4ccccc43)cc3c2N1CCC3,-12% [at 0.35 µM]
16,O=C1CCc2cc(S(=O)(=O)N3CCC(Cc4ccccc4)CC3)cc3c2N1CCC3,11.4% [at 1.35 µM]
17,O=C1CCc2cc(S(=O)(=O)NCCC(c3ccccc3)c3ccccc3)cc3c2N1CCC3,9.16%
18,Cc1ccc(C2=NC3(CCN(CC(=O)Nc4c(C)cccc4C)CC3)NC2=O)cc1,10.4% [at 0.16 µM]
19,COc1ccc2c(c1)NC1(CCN(C(=O)CCC3CCCC3)CC1)c1cccn1-2,10.2% [at 0.16 µM]
20,COc1ccc(C)cc1NC(=O)N1CCc2nc(-c3ccc(C)cc3)sc2C1,-14.6% [at 0.16 µM]
21,CCOc1ccc(CCNc2nc(-c3ccc(OC)cc3)nc3ccccc23)cc1,-9.19% [at 0.35 µM]
22,CCc1cc2c(N3CCC(C(N)=O)(N4CCCCC4)CC3)ncnc2s1,-27.2%
23,CCOC(=O)CCNC(=O)Nc1ccc(-c2nc(-c3ccccc3)co2)cc1,-13.1% [at 1.35 µM]
24,COC(=O)c1ccc(NC(=O)COc2nc(C)nc3ccccc23)cc1,16% [at 2.6 µM]
